In PubChem BioAssay AID720597 (Broad Institute, 2013):
Results with a measured potency or affinity are listed apart. Active and inactive are the calls of the source.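 How the source made its calls: active means fitted half-maximal dose no more than twice the top valid tested dose, for compounds that lower signal; inconclusive means fit invalid, or curve flat with activity between -70 and -30; inactive means potency past limit, curve flat within ±30, or signal increasing.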

The compounds below were run against NAD-dependent protein deacylase sirtuin-5, mitochondrial (Homo sapiens) (UniProt Q9NXA8) (assay: SIRT5 deacylase inhibitors, dose response, biochemical, fluorescence imaging, cherry-pick, set 6 (AID 720597;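 further: lower AMC signal can also come from blocking the trypsin step; 0% = median of neutral control wells and -100% = median of positive control wells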)). Conditions: Purified SirT5, succinyl-peptide-AMC/trypsin fluorescence; series mostly up to 15 µM; activity change, negative = inhibition: at the top concentration.
NAD-dependent protein deacylase sirtuin-5, mitochondrial (Homo sapiens), sequence (Q9NXA8 whole entry, looked up): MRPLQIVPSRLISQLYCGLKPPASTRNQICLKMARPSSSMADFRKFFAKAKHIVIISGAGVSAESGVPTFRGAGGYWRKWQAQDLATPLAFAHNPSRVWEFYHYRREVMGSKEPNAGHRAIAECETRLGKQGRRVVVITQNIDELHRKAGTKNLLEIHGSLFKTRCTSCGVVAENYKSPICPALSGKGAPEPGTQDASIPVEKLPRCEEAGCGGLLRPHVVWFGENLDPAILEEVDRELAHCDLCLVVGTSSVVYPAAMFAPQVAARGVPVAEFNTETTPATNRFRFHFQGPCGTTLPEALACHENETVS

Activity change, negative = inhibition, inactive:
C[C@@H]1CN([C@H](C)CO)C(=O)c2cc(NC(=O)CCC(F)(F)F)ccc2O[C@@H](C)CCCCO[C@@H]1CN(C)Cc1ccc(C(F)(F)F)cc1 -23.9%, CC(C)CC#Cc1ccc2c(c1)O[C@H](CN(C)C(=O)c1cccc(F)c1)[C@@H](C)CN([C@H](C)CO)S2(=O)=O -1.6%, COc1cccc(CNC(=O)C[C@H]2CC[C@H]3[C@H](COc4ccc(NS(=O)(=O)c5ccccc5F)cc4C(=O)N3C)O2)c1 2.21%, Cc1ccc(S(=O)(=O)Nc2ccc3c(c2)C(=O)N([C@@H](C)CO)C[C@H](C)[C@@H](CN(C)S(=O)(=O)c2ccc(F)cc2)OCCCC[C@@H](C)O3)cc1 -1.33%, CCNC(=O)C[C@H]1CC[C@H]2[C@@H](COc3ccc(NS(=O)(=O)c4ccccc4C)cc3C(=O)N2C)O1 -7.91%, COc1ccc(S(=O)(=O)N(C)C[C@@H]2Oc3cc(C#CC4CCCC4)ccc3S(=O)(=O)N([C@H](C)CO)C[C@H]2C)cc1 -14.8%, COc1ccc(S(=O)(=O)Nc2ccc3c(c2)CC(=O)N([C@@H](C)CO)C[C@@H](C)[C@H](CN(C)S(=O)(=O)c2ccc(C)cc2)O3)cc1 -19.5%, C[C@H](CO)N1C[C@H](C)[C@H](CN(C)S(=O)(=O)c2ccc(F)cc2)Oc2cc(C3=CCCCC3)ccc2S1(=O)=O 1.92%, C[C@H](CO)N1C[C@H](C)[C@@H](CN(C)Cc2ccccc2)Oc2ccc(N(C)C)cc2C1=O 29.6%, CCCC#Cc1ccc2c(c1)O[C@@H](CN(C)CC1CCOCC1)[C@H](C)CN([C@H](C)CO)S2(=O)=O -17.3%, COc1ccc([Si](C)(C)[C@H]2[C@H](CCn3cc([C@H](O)c4ccccc4)nn3)O[C@@]3(C(=O)N(Cc4cccc(N5CCOC5=O)c4)c4ccccc43)[C@@H]2C)cc1 -6.17%, COc1ccc(C#Cc2ccc([C@H]3[C@H](CO)N4C(=O)CN(C(=O)c5cccnc5)C[C@@H]34)cc2)cc1 -11.8%, C[C@H](CO)N1C[C@H](C)[C@@H](CN(C)C(=O)Nc2cc(F)ccc2F)Oc2cc(/C=C/c3ccccc3)ccc2S1(=O)=O 17.7%, COc1cccc(NC(=O)N2CC(=O)N3[C@@H](CO)[C@H](c4ccc(C#CCC5CCCC5)cc4)[C@@H]3C2)c1 33%, CN(C)CCCNC(=O)C[C@H]1CC[C@H]2[C@@H](COC[C@H](O)CN2S(=O)(=O)c2ccc(F)cc2)O1 5.69%, O=C(CN1CCOCC1)N1CCCCN2[C@H](C1)[C@H](c1ccc(-c3ccccc3)cc1)[C@@H]2CO -9.5%, CC(C)CC#Cc1ccc2c(c1)O[C@H](CN(C)C(=O)C1CCCCC1)[C@@H](C)CN([C@@H](C)CO)S2(=O)=O -7.95%, Cc1noc(C)c1S(=O)(=O)Nc1ccc2c(c1)CC(=O)N([C@H](C)CO)C[C@H](C)[C@@H](CN(C)Cc1ccc(C(=O)O)cc1)O2 -11.7%, COc1ccccc1-c1ccc2c(c1)O[C@@H](CN(C)Cc1ccc3c(c1)OCO3)[C@H](C)CN([C@@H](C)CO)S2(=O)=O 22%, C[C@H]1CN([C@@H](C)CO)C(=O)c2ccccc2-c2ccccc2CO[C@H]1CN(C)Cc1ccccc1C(F)(F)F -22.2%, C[C@H]1CN([C@@H](C)CO)C(=O)c2cc(C#CCN(C)C)cnc2O[C@H]1CN(C)Cc1ccncc1 -5.33%, COc1ccccc1C(=O)Nc1ccc2c(c1)C(=O)N(C)[C@H]1CC[C@H](CC(=O)Nc3cccc(C(C)C)c3)O[C@@H]1CO2 3.29%, C[C@@H]1CN([C@H](C)CO)C(=O)c2cc(NS(=O)(=O)c3ccc(Cl)cc3)ccc2O[C@@H]1CN(C)Cc1ccc(-c2ccccc2)cc1 -4.51%, CCCNC(=O)N1[C@@H](CO)[C@@H](c2ccccc2)C12CN(C(=O)CC1CC1)C2 4.32%, COc1cc2c(cc1OC)CN(C(=O)[C@@H]1[C@H]3C(=O)O[C@H](c4ccccc4)[C@H](c4ccccc4)N3[C@H](c3ccc(OCCO)cc3)[C@@]13C(=O)Nc1ccc(C#CCNC(N)=O)cc13)CC2 -12.1%, Cc1noc(C)c1NC(=O)Nc1cccc2c1O[C@@H](CN(C)Cc1ccc(Oc3ccccc3)cc1)[C@@H](C)CN([C@H](C)CO)C2=O -13%, C[C@H]1CN([C@@H](C)CO)S(=O)(=O)c2ccc(C#Cc3ccc(F)cc3)cc2O[C@@H]1CN(C)C(=O)NC1CCCCC1 -2.87%, CN(C)CC#Cc1ccc([C@@H]2[C@@H](CO)N3CCCCN(C(=O)CN(C)C)C[C@H]23)cc1 -9.95%, COc1ccccc1S(=O)(=O)N(C)C[C@@H]1Oc2cc(C#CCC3CCCC3)ccc2S(=O)(=O)N([C@H](C)CO)C[C@H]1C -8.51%, Cc1noc(C)c1S(=O)(=O)Nc1ccc2c(c1)C(=O)N([C@@H](C)CO)C[C@H](C)[C@@H](CN(C)Cc1ccc(C(F)(F)F)cc1)OCCCC[C@@H](C)O2 -32.6% [at 16 µM], C[C@@H]1CCCCO[C@H](CN(C)S(=O)(=O)c2ccc(Cl)cc2)[C@H](C)CN([C@@H](C)CO)C(=O)c2cc(NS(=O)(=O)c3ccc(F)cc3)ccc2O1 -1.53%, Cc1ccccc1S(=O)(=O)N1CCCCN2[C@H](CO)[C@@H](c3ccc(-c4ccccc4)cc3)[C@H]2C1 -17.2%, C[C@H](CO)N1C[C@H](C)[C@@H](CN(C)Cc2ccc(Cl)c(Cl)c2)Oc2c(NC(=O)c3ccc(-c4nccs4)cc3)cccc2C1=O -6.33% [at 3.8 µM], Cc1ccc(-c2ccc([C@@H]3[C@@H](CO)N4CCCCN(S(=O)(=O)c5cccc(C)c5)C[C@H]34)cc2)cc1 7.83%, COc1ccc(CN(C)C[C@H]2Oc3c(NS(=O)(=O)c4ccccc4)cccc3C(=O)N([C@@H](C)CO)C[C@H]2C)cc1 -24.4%, CCN(C[C@@H]1[C@@H](c2ccccc2)[C@H](CO)N1C(=O)C1CC1)C(=O)NC1CCCC1 38.9%, COc1cccc(NC(=O)N(C)C[C@@H]2Oc3cc(C#Cc4ccccc4)ccc3S(=O)(=O)N([C@H](C)CO)C[C@H]2C)c1 16.7%, Cc1ccc(S(=O)(=O)N(C)C[C@H]2OCc3ccccc3-c3c(n(C)c4ccccc34)C(=O)N([C@H](C)CO)C[C@H]2C)cc1 23.8%

outcome, inactive:
C[C@@H]1CCCCO[C@@H](CN(C)C(=O)Nc2ccc(C(F)(F)F)cc2)[C@@H](C)CN([C@H](C)CO)C(=O)c2cc(NS(=O)(=O)c3ccc(Cl)cc3)ccc2O1
